# Results with a measured potency or affinity are listed apart. A number with no mark means an inactive call.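 Rule for the calls: active = fitted half-maximal concentration for loss of cell signal no higher than twice the top valid tested concentration; inconclusive = flat curve at 30 to 70% inhibition, or poor fit; inactive = flat within 30%, signal rise, or potency above limit.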
# Assay: MDA-MB-231 cell growth inhibition, dose response, cytotoxicity control for RAD54 inhibitor project, CellTiter-Glo luminescence, cherry-pick (AID 651692);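 note: 0% = median of sample compound wells and -100% = staurosporine control wells; more negative values mean stronger loss of viable cell signal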
# Conditions: MDA-MB-231 viability, 24 h; series mostly up to 26 µM; activity change, negative = growth inhibition: at the top concentration
row,SMILES,"activity change, negative = growth inhibition [%]"
1,COc1ccc2c(c1)c1ncn(CCN3CCCC3)c(=O)c1n2C,2.26
2,Cc1ccc2nc(C)c3c(c2c1)N(c1ccc(F)cc1)CC3,-8.5
3,CN(C)CCN(C(=O)CN1C(=O)c2ccccc2C1=O)c1nc2cc3c(cc2s1)OCCO3,-2.76
4,Oc1cccc(Nc2c3ccccc3nc3ccccc23)c1,-0.751
5,COc1cccc(-c2cc3nc(NCCCN(C)C)n(C)c(=O)c3s2)c1,-0.818
6,Cc1c(OCC(=O)NC2CC(C)(C)NC(C)(C)C2)ccc2c1oc(=O)c1ccccc12,0.065
7,CC1CCc2sc3nc(N4CCN(CCO)CC4)n4ncnc4c3c2C1 (centres undefined),-3.77
8,CC(=O)Nc1cc(-c2cccc(C(=O)NCCN(C)C)c2)cn2c(-c3ccccc3)cnc12,-4.39
9,COc1cccc2sc3cc(NCCCN4CCOCC4)ccc3c(=O)c12,6.52
10,Cc1cccn2c(=O)c3cc(C(=O)NCCN4CCOCC4)c(=N)n(CCCN4CCOCC4)c3nc12,10.8
11,COc1cc2c3c(cccc3c1)C(=O)N(CCN1CCCC1)C2=O,16.7
12,CCN(CC)Cc1cc2[nH]c3c4ccc(Cl)cc4ncc3c2cc1OC,2.58
13,CCN1CCc2c(sc(NC(=O)c3ccc(S(=O)(=O)N4CCOCC4)cc3)c2C(=O)OC)C1,6.6
14,CN(C)CCNC(=O)c1cccc(-c2cnc3c(NC=O)cc(-c4ccc(S(C)(=O)=O)cc4)cn23)c1,5.28
15,Cc1cc(N2CCN(C)CC2)nc2ccc(NC(=S)NCCCN3CCc4ccccc4C3)cc12,-2.84
16,COc1ccc2nc(-c3ccc(N)cc3)[nH]c2c1,0.098
17,COc1ccc(OC)c(Nc2nc(NCCCN(C)C)nc(N)c2[N+](=O)[O-])c1,-2.82
18,Cn1nc(-c2ccccc2)cc1NS(=O)(=O)c1ccc(C#N)cc1,1.14
19,Cc1ccc(-c2nc(NCCCO)c3ccccc3n2)cc1,-3.38
20,COc1ccc(Cc2c(-c3ccc(OC)c(OC)c3)nc3c(C)cc(Br)cn23)c(C)c1,16.1

row,SMILES,"activity change, negative = growth inhibition [%]"
1,CCOC(=O)c1c(NC(=O)c2ccc(S(=O)(=O)N3CCOCC3)cc2)sc2c1CCN(C)C2,-4.66
2,CN(C)CCNC(=O)c1cccc(-c2cnc3c(NC=O)cc(-c4ccc(C(=O)N5CCOCC5)cc4)cn23)c1,-0.135
3,CN(C)CCN(C(=O)CN1C(=O)c2ccccc2C1=O)c1nc2cc3c(cc2s1)OCO3,4.48
4,CCN1CCN(C(=S)Nc2ccc3nc(N4CCN(CC)CC4)cc(C)c3c2)CC1,-3.41
5,CCCN(CCC)CCCNC(=O)c1cc2c(-c3ccc(OC)c(OC)c3)nn(C)c2s1,6.76
6,CCCCN(CC)CCCNC(=O)c1cc2c(=O)n(C)c3ccccc3c2n1C,-6.97
7,Cn1c(C(=O)NCCN2CCCCCC2)cc2c(=O)n(C)c3ccccc3c21,1.73
8,Cc1ccc(-c2nc(C(=O)NCCCN(C)C)cc3c2[nH]c2ccccc23)cc1,-18.9
9,CCCN(CCC)CCCNC(=S)Nc1ccc2nc(N3CCCC3)cc(C)c2c1,-3.41
10,CCN(CC)CCn1c2ccc(F)cc2c2nc(C)sc21,-4.17
11,CCCN(CCC)CCCNC(=O)c1cc2c(=O)n(C)c3ccccc3c2n1C,-6.99
12,Cc1cccn2c(=O)c3cc(C(=O)NC4CCCC4)c(=N)n(CCCN4CCOCC4)c3nc12,-2.59
13,CCN(CC)CCNc1nc(SC)nc2sc3c(c12)CCN(C)C3,-3.77
14,Cc1nnc2c(N3CCN(CCO)CC3)nc3ccccc3n12,5.79
15,CC(=O)Nc1cc(-c2ccc(N3CCN(C)CC3)cc2)cn2c(-c3cccc(C(C)=O)c3)cnc12,-11
16,CCN1CCN(c2cc(C)c3cc(NC(=S)N4CCCC(C)C4)ccc3n2)CC1 (centres undefined),-10.6
17,CCN1CCN(c2nn3c(=O)c4ccccc4nc3c3ccccc23)CC1,-13.4
18,O=C(Nc1cccc(Br)c1)c1cc(S(=O)(=O)N2CCOCC2)cs1,7.46
19,Cc1c(CN(C)C)c2c(n1C)C(=O)c1ccc(Br)cc1-2,-0.638

# From PubChem BioAssay AID651692 (Broad Institute, 2012)
